From PubChem BioAssay
A number with no mark means an inactive call. The source made the active and inactive calls. Cut-off read from the data, not from the text of the source, unless noted: active = inhibition above about 33%; inactive = the rest.

Assays:
[1] = StAR promoter reporter inhibitors, counter-screen for LRH-1 inverse agonist project, cell-based, luminescence, high throughput (AID 651611; in the data active = inhibition above about 28%); conditions: StAR promoter luciferase reporter counterscreen, at 3.6 µM, hits give high values
[2] = target: Nuclear receptor subfamily 5 group A member 2 (Homo sapiens) (UniProt O00482); experiment: NR5A2 activity suppression in reporter cells – cell-based, luminescence, confirmation (AID 651613; in the data active = inhibition above about 42%;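 note: HEK293T cells co-transfected with LRH-1 and StAR promoter luciferase reporter; 0% = vehicle wells and 100% = parental cells lacking receptor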); conditions: cell-based LRH-1 luciferase reporter, inverse agonism; at 3.6 µM; hits give high values
[3] = target: Steroidogenic factor 1 (Homo sapiens) (UniProt Q13285); experiment: inverse agonism at SF1 nuclear receptor – cell-based, luminescence, high throughput, counter-screen for LRH-1 inverse agonist project (AID 651614; in the data active = inhibition above about 44%;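 note: cells cotransfected with StAR promoter reporter and SF1 expression vector; 0% = vehicle on cells with receptor and 100% = vehicle on cells lacking receptor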); conditions: cell-based SF1 luciferase reporter, at 3.6 µM, hits give high values
[4] = compounds suppressing VP16-driven luciferase signal – cell-based, luminescence, high throughput, counter-screen for LRH-1 inverse agonist project (AID 651615); conditions: Gal4-VP16 luciferase reporter cells, at 3.6 µM, hits give high values

Nuclear receptor subfamily 5 group A member 2 (Homo sapiens), sequence (O00482 whole entry, looked up): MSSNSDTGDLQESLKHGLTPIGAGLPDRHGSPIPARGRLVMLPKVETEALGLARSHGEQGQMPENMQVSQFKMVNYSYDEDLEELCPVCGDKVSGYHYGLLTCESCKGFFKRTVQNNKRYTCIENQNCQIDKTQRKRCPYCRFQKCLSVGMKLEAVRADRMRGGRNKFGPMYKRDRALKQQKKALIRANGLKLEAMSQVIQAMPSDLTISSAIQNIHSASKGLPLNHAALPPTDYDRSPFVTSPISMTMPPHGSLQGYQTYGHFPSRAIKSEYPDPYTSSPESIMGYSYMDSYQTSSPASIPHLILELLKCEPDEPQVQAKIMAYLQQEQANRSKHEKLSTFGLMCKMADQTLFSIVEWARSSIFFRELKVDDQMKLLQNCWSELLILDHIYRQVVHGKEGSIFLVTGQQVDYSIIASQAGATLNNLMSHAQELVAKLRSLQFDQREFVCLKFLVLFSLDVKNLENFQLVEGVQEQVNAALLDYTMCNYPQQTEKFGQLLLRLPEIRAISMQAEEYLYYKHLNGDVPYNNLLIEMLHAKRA
Steroidogenic factor 1 (Homo sapiens), sequence (Q13285 whole entry, looked up, the tested form may be a part): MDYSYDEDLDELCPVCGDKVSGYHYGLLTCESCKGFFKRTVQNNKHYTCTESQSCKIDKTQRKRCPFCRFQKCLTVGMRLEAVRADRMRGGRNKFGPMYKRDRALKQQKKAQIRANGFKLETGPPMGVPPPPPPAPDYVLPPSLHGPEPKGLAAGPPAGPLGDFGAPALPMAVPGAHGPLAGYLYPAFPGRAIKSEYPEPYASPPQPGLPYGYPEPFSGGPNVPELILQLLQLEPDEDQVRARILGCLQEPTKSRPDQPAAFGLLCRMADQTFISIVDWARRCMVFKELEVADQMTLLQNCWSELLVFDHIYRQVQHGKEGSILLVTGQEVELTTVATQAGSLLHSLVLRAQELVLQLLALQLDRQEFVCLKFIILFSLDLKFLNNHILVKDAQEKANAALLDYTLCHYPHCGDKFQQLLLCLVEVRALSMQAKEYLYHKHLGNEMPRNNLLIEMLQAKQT

Row | SMILES | inhibition [1] | inhibition [2] | inhibition [3] | inhibition [4]
1 | Cc1c([N+](=O)[O-])cc(C(=O)Nc2ccc(Cc3ccncc3)cc2)cc1[N+](=O)[O-] | 7.17% | 48.7% (active) | 45% (active) | -0.27%
2 | Cc1c(Cl)cccc1NC(=O)CSc1nnc(C)n1CC1CCCO1 (stereo not given) | -4.11% | 38.1% | 14.9% | -6.95%
3 | O=C(Nc1cccnc1)c1ccc([N+](=O)[O-])s1 | 25.4% | 43.8% (active) | 51% (active) | 11.1%
4 | O=C(COc1ccc(S(=O)(=O)N2CCCC2)cc1Cl)Nc1ccc2c(c1)OCO2 | 0.49% | 50.4% (active) | 37% | -9.34%
5 | CC(=O)Nc1ccc(NC(=O)CSc2ccc(-c3ccc(-n4ccnc4)cc3)nn2)cc1 | 9.71% | 52% (active) | 53% (active) | -5.42%
6 | NC(=O)c1ccc(NC(=O)COC(=O)C2COc3ccccc3O2)cc1 (stereo not given) | 21.9% | 52.4% (active) | 56.7% (active) | -20.5%
7 | COc1cc(N)c2ncccc2c1Br | 16.6% | 17.8% | 26.6% | -4.59%
8 | CCOC(=O)C(C)Oc1cccc2c(=O)n(CC(=O)Nc3ccc4c(c3)OCCO4)ccc12 (stereo not given) | 5.33% | 58.5% (active) | 51.7% (active) | -1.21%
9 | C/C(=N\NC(N)=S)C1(C)CCCCC1 | 20.6% | 57.1% (active) | 53.3% (active) | 29.4%
10 | COc1ccc(N2CC(C(=O)N/N=C/c3ccc(C)cc3)CC2=O)cc1 (stereo not given) | 40.7% (active) | 40% | 29.4% | 19.5%
11 | CCN(CC)C(=O)CSc1nc2ccc(NC(=O)CSc3nccn3C)cc2s1 | -37.7% | 0.81% | 7.59% | -9.75%
12 | Nc1ccc(Oc2ccc(Cl)cc2)cc1 | 1.47% | 35.2% | 31% | -7.96%
13 | CCc1cc(=O)oc2cc(C)cc(OCC(=O)NC3CC3)c12 | -0.05% | 66.5% (active) | 55.9% (active) | 10.2%
14 | COc1cc(C(=O)Nc2ccccc2C(=O)Nc2ccccn2)cc(OC)c1OC | 61.2% (active) | 45.9% (active) | 62.1% (active) | -2.31%
15 | CN(CCC#N)Cc1cc(=O)oc2ccc3ccccc3c12 | 13.8% | 55.2% (active) | 46.2% (active) | 5.57%
16 | CC(=O)c1ccc(NC(=O)CSc2nc3[nH]ncc3c(=O)[nH]2)cc1 | -0.97% | 61.5% (active) | 50.8% (active) | -6.29%
17 | O=[N+]([O-])c1ccc(N2CCCCC2)cc1N1CCOCC1 | 18% | 54.3% (active) | 54.9% (active) | -5.18%
18 | COc1ccc(-c2c(C)cc3oc(=O)cc(-c4ccccc4)c3c2C)cc1 | 10.6% | 54.8% (active) | 45.4% (active) | 17.3%
19 | CC(=O)C1=C(c2ccc(Br)cc2)C(=O)c2ccccc2C1=O | 74.3% (active) | 101% (active) | 78.1% (active) | 92% (active)
20 | COc1ccc(C2=CC(=O)OC3(CCCCC3)O2)cc1 | 15.4% | 63.9% (active) | 45.4% (active) | 6.01%
21 | O=C(Nc1ccc(F)cc1)c1oc2ccccc2c1NC(=O)C1CC1 | 24.4% | 50.9% (active) | 62.2% (active) | 3.97%
22 | Cc1ccc(-n2nnnc2-c2ccccc2Br)cc1 | 7.41% | 57.2% (active) | 52% (active) | 4.92%
23 | S=C(NCc1ccccc1)Nc1ccncc1 | 9.38% | 37% | 47.3% (active) | 13.1%
24 | CC(C)n1c(SCC(=O)Nc2ccc(N3CCOCC3)cc2)nnc1-c1ccco1 | 4.53% | 55.5% (active) | 45.7% (active) | -2.66%
25 | Cc1cc(S(=O)(=O)NCc2ccncc2)c(C)cc1Br | -10.6% | 39% | 38.6% | 41.4% (active)
